FH mod: Identification of activators of human fumarate hydratase by quantitative high-throughput screening; Fumarate hydratase, mitochondrial (Homo sapiens), P07954; FH coupled MDH/diaphorase resazurin fluorescence, 15 min; Potency, µM (titrated, usually from 79.9 µM), for inactives: top-dose activity change, negative = inhibition, most hits filed as inhibitors; hit rate 0.22% among 54,000; AID 1347055, 2019; note: potency is the fitted concentration of half-maximal effect; % is set by controls: 0 for no effect and ±100 for the full control effect; the screen sought activators but most active calls are inhibition curves; nearly all actives have a fitted effect of over 45% in size
Target sequence (P07954 whole entry, looked up): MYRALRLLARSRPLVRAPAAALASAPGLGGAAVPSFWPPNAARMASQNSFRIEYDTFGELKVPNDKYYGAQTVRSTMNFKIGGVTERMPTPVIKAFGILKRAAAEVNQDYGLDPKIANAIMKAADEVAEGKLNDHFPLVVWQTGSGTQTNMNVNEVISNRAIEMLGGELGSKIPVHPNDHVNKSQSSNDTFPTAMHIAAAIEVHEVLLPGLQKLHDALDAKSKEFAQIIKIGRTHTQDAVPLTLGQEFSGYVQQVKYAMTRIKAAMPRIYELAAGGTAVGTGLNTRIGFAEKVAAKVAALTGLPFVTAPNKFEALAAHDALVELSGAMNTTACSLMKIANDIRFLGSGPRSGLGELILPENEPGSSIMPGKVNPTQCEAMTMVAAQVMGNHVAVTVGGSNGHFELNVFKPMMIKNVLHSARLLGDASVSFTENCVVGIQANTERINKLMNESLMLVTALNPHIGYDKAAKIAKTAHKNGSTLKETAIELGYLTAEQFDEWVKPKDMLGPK
GALK inhibitor: qHTS Assay for Inhibitors of Human Galactokinase (GALK): NCGC Sytravon Library Screen. recombinant GALK, Kinase-Glo ATP luminescence, 1 h. Potency, µM (highest dose often 57.5 µM), inactives show at the highest dose activity, negative = inhibition, most hits filed as inhibitors. 44,000 tested, under 10 active;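 note: plate controls were full GALK reaction for no effect and reaction lacking GALK for full effect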
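Compounds were pinned into ATP buffer, then GALK-galactose mix was added (final 5 nM enzyme, 35 uM ATP, 100 uM galactose, pH 8.0). After 1 h at room temperature, Kinase-Glo Plus was added and luminescence read.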
NTMT1 inhibitor: Primary qHTS for Inhibitors of N-terminal methyltransferase 1 (NTMT1): MTaseGlo Assay; N-terminal Xaa-Pro-Lys N-methyltransferase 1 (Homo sapiens), Q9BV86; NTMT1 MTase-Glo SAH luminescence, purified enzyme; Potency, µM (titrated, usually from 114 µM), for the others: at the highest dose activity change, negative = inhibition, actives largely listed as inhibitors; hit rate 2.5% among 59,000; AID 1645870, 2021;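 note: potency is the fitted concentration of half-maximal effect; plate controls were DMSO vehicle for no effect and no enzyme for full effect; nearly all actives have a fitted effect of over 65% in size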
Target sequence (Q9BV86 whole entry, looked up): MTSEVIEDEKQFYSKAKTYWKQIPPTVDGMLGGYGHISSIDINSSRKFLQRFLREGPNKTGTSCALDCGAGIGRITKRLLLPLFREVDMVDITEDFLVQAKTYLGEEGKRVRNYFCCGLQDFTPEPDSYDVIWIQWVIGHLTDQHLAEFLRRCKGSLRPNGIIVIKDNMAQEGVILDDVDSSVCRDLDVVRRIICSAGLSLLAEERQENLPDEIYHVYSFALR
HTT-AS promoter: Primary qHTS for Identification of Small Molecule Activators of Huntingtin-Antisense Promoter Activity. AID 1508624, 2021. HEK293 HTT-AS promoter firefly luciferase reporter, 24 h; response scale: percent change from vehicle, -100% = no light. Potency, µM (highest dose often 57.5 µM), inactives show at the highest dose activity change, positive = activation, actives largely listed as activators. hit rate 0.24% among 48,000; note: potency is the fitted concentration of half-maximal effect; nearly all actives have a fitted effect of over 55% in size
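Luminescence was read after Dual-Glo reagent and a 10 min room-temperature incubation. Values were normalized to vehicle (0% activity) and zero RLU (-100% activity). Reporter HEK293 cells had been exposed to compounds (up to 57.5 uM final) for 24 h.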
HTT prom inh: Primary qHTS for Identification of Small Molecule Inhibitors of Huntingtin Promoter Activity | HEK293 HTT promoter firefly luciferase reporter, 24 h | Potency, µM (doses to about 57.5 µM), without a hit: top-dose activity change, negative = inhibition, most hits filed as inhibitors | hit rate 0.93% among 48,000 | AID 1508623, 2021; note: potency is the fitted concentration of half-maximal effect; nearly all actives have a fitted effect of over 50% in size
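HEK293 cells carrying firefly luciferase reporters were seeded at 2,500 per well in Opti-MEM and cultured for 24 h. They were then treated with compounds at up to 57.5 uM final for 24 h at 37 degrees C before Dual-Glo luminescence readout.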
An asterisk follows results filed as active; ? = inconclusive; · = no result shown; ! = a repeat was not active; [ ] = dose if it differs, or a comment. Compounds with a hit are over-represented: about 2.5% of the library has one in this group of screens. Calls come from the whole dose curve; as a rule, active = well fitted curve in the direction sought with a large enough effect; inconclusive = small, poorly fitted or top-dose-only effect, or another doubt; inactive = no such curve, though single readings can be large; an effect the other way counts as inactive or inconclusive.

SMILES	FH mod	GALK inhibitor	NTMT1 inhibitor	HTT-AS promoter	HTT prom inh
O=C(Nc1ncc([S+](=O)([O-])N2CCOCC2)s1)c1cccc(Br)c1	·	·	26.1%	·	·
O=C(Nc1ccc(-n2ccnc2)c(F)c1)Nc1nnc(-c2ccncc2)s1	·	·	-7.8%	·	·
CCOC(=O)c1nn(-c2ccccc2)c(=O)c2c(N)scc12	·	·	50.1µM*	·	·
C[C@@H](CO)Nc1cc2c(cc1[S+](=O)([O-])Nc1ccc(Cl)c(Cl)c1)CCC(=O)N2	·	·	-4.1%	·	·
O=C(Nc1cccc(Cl)c1)c1cc(-c2ccccc2)on1	0.7%	1.6%	-3.7%	?	2.1%
Cc1nc(-c2ccc(Cl)cc2)sc1CCNC(=O)Cc1ccc(F)cc1	-4.9%	0.8%	-1.0%	-38.2%	31.6µM*
CN(C)CCCOc1ccc(-c2ccc3ncc4c(c3c2)n(C2CCOCC2)c(=O)n4C)cn1	·	·	-0.2%[57.5 µM]	·	·
Cc1cccc(-n2nnc(-c3nc(-c4cccs4)no3)c2N)c1	3.0%	0.0%	9.9%	?	62.2%
CC(C)OCc1cc(CN2CCN(c3ccccc3)CC2)c(O)c2ncccc12	?	-2.0%	5.9%	-43.2%	12.6µM*
CCc1ccc2nc(N3CCC(C(=O)O)CC3)sc2c1	-11.2%	-0.3%	-0.4%	-75.0%	10µM*
NC(=O)c1cnc(N[C@@H]2CCCC[C@H]2N)nc1Nc1cccc(-n2nccn2)c1	-16.3%	·	?	·	·
CC(CO)C1CCC2(C)CC3C(CO)CC(O)C3C(C)(O)C/C=C/12 (stereo unspecified)	6.3%[53.3 µM]	·	-0.9%[29.8 µM]	·	·
COc1ccc(C(=O)NCCc2csc(-c3ccc(Cl)cc3)n2)c(OC)c1	35.5µM*	-0.5%	?	-23.0%	?
N#Cc1ccc(Nc2ncc(-c3cccc4ccccc34)o2)cc1	·	·	6.7%	·	·
O=c1c2ccc(-c3cn[nH]c3)cc2nc2sc(Nc3ccc4c(c3)CCC4)nn12	·	·	-15.1%	·	·
CCN(CC)CCOc1ccc(Nc2ncc3cc(-c4c(Cl)cccc4Cl)c(=O)n(C)c3n2)cc1	-13.7%[53.3 µM]	·	79.4µM*!	-33.4%	?
CCCCNC(=O)c1ccc(-c2nc(CN3CCc4ccccc43)c(C)o2)cc1	-5.0%	1.1%	14.0%	-33.0%	-38.3%
CCn1c(C(=O)N2CCC(C(=O)NCCc3ccc(C)cc3)CC2)cc2sccc21	-24.4%	5.5%	-4.7%	-30.0%	?
COc1cc2nc(-c3cc(F)ccc3O)nc(N[C@@H]3CNC[C@H]3C(C)(C)O)c2cc1OC	-8.4%	·	28.2µM*	·	·
CN(C)CCC[C@@]1(c2ccc(F)cc2)OCc2cc(C#N)ccc21	-2.0%[53.3 µM]	·	25.1µM*	-8.4%	-9.7%
Cc1ccc(Cl)cc1N1CCN(C(=O)c2ccc3nc(N4CCC(C)CC4)sc3c2)CC1	-16.4%	-0.6%	4.4%	-78.6%	3.55µM*
CCC(=O)N1CCc2cc(Br)cc(S(=O)(=O)N3CCCC(C(=O)N(C)c4ccc(Br)cc4)C3)c21 (stereo unspecified)	-14.3%	-0.3%	89.1µM*	-42.0%	-37.3%
COc1ccc(CCNC(=O)c2cc3c(-c4ccc(OC)c(OC)c4)nn(C)c3s2)cc1OC	31.6µM*	7.7%	3.8%	-45.6%	-18.8%
CC[N+](CC)(CC)CCOc1ccc(/C=C/c2ccccc2)cc1	?	·	28.2µM*	-33.9%	?
CC(C)c1onc(-c2c(Cl)cccc2Cl)c1COc1ccc(/C=C/c2cccc(C(=O)O)c2)c(Cl)c1	·	·	31.6µM*	·	·
SMILES	FH mod	GALK inhibitor	NTMT1 inhibitor	HTT-AS promoter	HTT prom inh
CCOC(=O)c1ccc(N2C(=O)c3[nH]nc(-c4ccccc4)c3C2c2cccs2)cc1 (stereo unspecified)	-21.8%	-0.1%	-5.5%	-62.8%	15.8µM*
Cn1cc(-c2c[nH]c3ncnc(N4CCOCC4)c23)cn1	0.5%	·	-12.3%	·	·
COc1ccc(C(CC(=O)Nc2ccc(F)c(Cl)c2)N2Cc3ccccc3C2=O)cc1OC (stereo unspecified)	?	1.6%	89.1µM*	-28.8%	-24.5%
CC(C)(C)OC(=O)N1CCN(c2ccc(NCc3ccc4c(c3)OCO4)cc2)CC1	·	·	-8.7%	·	·
[O-][n+]1ccccc1SSc1cccc[n+]1[O-]	-6.8%[20.6 µM]	·	5.01µM*	-74.5%[25.1 µM]	?
CN(C)C(N)=NC(=N)N	·	·	14.4%	·	·
C[n+]1cc2c3c(ccc2c2ccc4cc5c(cc4c21)OCO5)OCO3	15.8µM*!	·	?	-93.4%[25.1 µM]	2.82µM*
Cc1cc(C)c(NC(=O)CSc2nccn2Cc2ccco2)c(C)c1	3.3%	1.7%	5.5%	5.01µM*	43.9%
O=C(C1CC1)N1CCc2cc(Br)cc(S(=O)(=O)Nc3ccc(F)c(F)c3)c21	28.2µM*	6.6%	17.5%	-85.7%	?
CCC(Cc1ccccc1)NC(=O)c1ccc2nc(N3CCC(C)CC3)sc2c1 (stereo unspecified)	-8.3%	6.6%	3.5%	-71.0%	1.26µM*
Cc1ccc(C(=O)Nc2ccc(CN3CCN(C)CC3)c(C(F)(F)F)c2)cc1C#Cc1cnc2[nH]ncc2c1	-4.4%	·	?	·	·
CCCCOc1ccc(C(=O)NCCc2csc(-c3ccc(OC)cc3)n2)cc1	?	-0.6%	4.4%	-39.8%	22.4µM*
O=C(O)c1ccccc1C(=O)Nc1ccc(-c2ccccc2)cc1	-2.5%	·	8.57µM*!	-61.2%	?
O=C(Cc1ccccc1)Nc1sc2c(c1C(=O)Nc1ccccc1Cl)CCCC2	5.2%	-1.9%	89.1µM*	-14.6%	4.8%
CC(C)(C)c1ccc(NC(=O)C2CCCN(c3cnccn3)C2)cc1 (stereo unspecified)	-25.0%	2.7%	89.1µM*	19.0%	-8.3%
COc1cc(O)c(C(CC(=O)N2CCC(c3ccccc3)CC2)c2ccc(OC)c(OC)c2)c(OC)c1 (stereo unspecified)	·	·	7.7%[228 µM]	·	·
COc1cccc(C(=O)NC(c2ccc(Cl)cc2)c2cc(Cl)c3cccnc3c2O)c1 (stereo unspecified)	-5.7%	0.0%	10.3%	-43.7%	?
CCCCOc1ccc(C(=O)Nc2onc3c2CCCC3)cc1	-19.7%	-2.3%	-4.9%	12.6µM*	37.8%
FC(F)(F)c1ccccc1-c1nc(NCc2cccc3ccccc23)c2ccccc2n1	·	·	14.1%	·	·
COc1cc(Nc2nc(-c3ccncc3)nc3ccccc23)ccc1NS(C)(=O)=O	·	·	-0.6%	·	·
C/C(=N\NC(=O)c1cccc(S(=O)(=O)N2CCOCC2)c1)c1cc(Cl)ccc1O	·	·	14.2%	·	·
COc1cc(C(=O)NC(c2ccc(Cl)cc2)c2cc(Cl)c3cccnc3c2O)cc(OC)c1OC (stereo unspecified)	-16.3%	-5.1%	4.8%	-60.8%	5.01µM*
CCOc1ccc(C2C(C(=O)Nc3ccccc3)=C(C)Nc3nc(SCc4cccc(OC)c4)nn32)cc1 (stereo unspecified)	-3.6%	1.5%	7.3%	4.1%	6.1%

Bioassay records: PubChem, National Center for Advancing Translational Sciences (NCATS)
